# Measurements as given in PubChem BioAssay AID686978 (National Center for Advancing Translational Sciences (NCATS), 2013).
# Out of some 420,000 compounds screened, about 64,000 (15%) were called active. Roughly 27% stayed inconclusive and do not appear here. Not all results are given here. Unmarked numbers belong to inactive results. The call rests on the fitted dose curve; in most records, active means well fitted inhibition curve with a large enough effect; inconclusive means small, poorly fitted or top-dose-only effect; inactive means flat fitted curve, though single readings scatter.
# Test: qHTS for Inhibitors of human tyrosyl-DNA phosphodiesterase 1 (TDP1): qHTS in cells in absence of CPT; further: nearly all actives have a fitted effect of over 55% in size
# Conditions: DT40 Tdp1-/- hTDP1 cells, no CPT, ATP luminescence, 48 h; activity change, negative = growth inhibition: at 46.2 µM (top of the series)
# Outline: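 Chicken DT40 Tdp1-/- cells stably complemented with human TDP1 were seeded at 400 cells/well with DMSO in place of 20 nM camptothecin. After compound pinning, cells grew at least 48 hr at 37 °C; viability read by CellTiter-Glo luminescence.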
# On the % scale 0 is the no-effect control and ±100 the full control effect; potency means the concentration at half of the fitted maximal effect.
SMILES,"activity change, negative = growth inhibition [%]",Potency
O=C(O)CCC(=O)NCc1ccc(C(=O)O)cc1,-29.7,–
CC(=O)OC[C@H]1O[C@@H](O[C@H]2[C@H](O)[C@@H](OC(=O)c3ccccc3C(=O)O)[C@H](O)O[C@@H]2COC(C)=O)[C@H](O)[C@@H](OC(=O)c2ccccc2C(=O)O)[C@@H]1O,-0.0815,–
O=C(Cc1ccccc1)Nc1cccc(C(=O)N/N=C/c2ccco2)c1,-23.6,–
CCCC(=O)Nc1ccc(C(=O)N/N=C/c2ccc[nH]2)cc1,-23.6,–
COCCCNC(=S)NC(=O)c1ccc([N+](=O)[O-])cc1,-23.1,–
O=C(O)c1ccc(/C=N/NC(=S)NCc2ccccc2)cc1,3.93,–
COc1cc(C(=O)NCC(c2ccco2)N2CCCC2)ccc1OCc1ccccc1 (stereo not given),-17.8,–
COc1ccc(C2CC(c3ccc(C)cc3)Nc3nc(N)nn32)cc1 (stereo not given),-6.23,–
COCCn1c(=O)c(-c2cc(F)cc(F)c2)nc2cncnc21,10.5,–
Cc1ccccc1-n1cc(CNC(=O)C2CCC(=O)N(C3CC3)C2)cn1 (stereo not given),-13.9,–
CC(C)(C)OC(=O)N/N=C/c1ccc(C(=O)O)cc1,-1.61,–
COc1ccc2c(c1)Cc1sc(NC(=O)c3ccccc3Br)nc1-2,–,18.4 µM (active)
Cc1cc(OC(=O)c2ccc(Cl)cc2)cc(=O)n1C,-48.6,–
CCOc1ccccc1N=C1NC(=O)CS1,-4.09,–
Cc1nc(NNC(=O)c2ccccc2)cc(-c2ccccc2)n1,-10.7,–
O=C(CSc1ccc(-c2ccccn2)nn1)Nc1ccccc1,–,18.4 µM (active)
O=C(Oc1ccc([N+](=O)[O-])cc1)c1ccc2ccccc2n1,-13.7,–
COc1ccc(N(CC(=O)Nc2cc(OC)ccc2OC)S(=O)(=O)c2c(C)noc2C)cc1,–,23.1 µM (active)
Cc1ccc(CNS(=O)(=O)c2ccc3c(c2)N(C)CCO3)cc1,-25.3,–
COc1ccc(C(=O)NC2CC2)cc1OC1CCN(C/C=C/c2ccccc2)CC1,–,23.1 µM (active)
CN(CCc1ccccc1)C(=O)c1cccc(NC(=O)Cc2cccc(NC(=O)C3CCCN(C(=O)CCc4ccccc4)C3)c2)c1 (stereo not given),–,13 µM (active)
Cc1ccc2cc(CN(c3ccc(C)c(C)c3)S(C)(=O)=O)c(=O)[nH]c2c1,-26.3,–
Cc1nnsc1C(=O)N/N=C/c1ccccc1Cl,-7.21,–
COc1ccccc1-c1cc(C(F)(F)F)nc(S(=O)(=O)CCCC(=O)Nc2ccc(F)cc2F)n1,–,3.66 µM (active)
CC(C)CCNC(=O)c1cccnc1Sc1ccccc1,-12.3,–

SMILES,"activity change, negative = growth inhibition [%]",Potency
CC(C)[C@H]1CC[C@@H](C)C[C@H]1O,0.0485,–
Cc1ccc(S(=O)(=O)N2CCC(C(=O)N[C@@H](C)C(=O)NCc3ccccc3)CC2)cc1,1.24,–
CCc1ccc(NC(=O)CS(=O)CC(=O)N2CCN(c3ccccc3F)CC2)cc1 (stereo not given),-0.775,–
COc1ccc(Cc2nnc(NC(=O)Cc3cccs3)s2)cc1,-1.02,–
CCOc1cc(/C=N/Nc2cc(C)nc3ccc(C)cc23)ccc1O,–,25.9 µM (active)
O=C(O)/C=C\C(=O)Nc1ccc(OCc2ccccc2)cc1,3.99,–
Fc1ccc(OCc2nn3c(Cn4nnc5ccccc54)nnc3s2)cc1,-27.8,–
Cc1ccc(-c2ccc(CN3C(C(C)C)C(=O)N(Cc4cn(CCC5OCCO5)nn4)CCS3(=O)=O)cc2)cc1 (stereo not given),–,7.31 µM (active)
COc1ccc(C)cc1Nc1nc(-c2c(C)[nH]c3ccccc23)cs1,-22.6,–
Cc1ccc(N2CC(C(=O)Nc3cc(Cl)ccc3-n3cncn3)CC2=O)cc1 (stereo not given),-23.3,–
O=C(N/N=C/c1cccc(OC(=O)c2ccc([N+](=O)[O-])cc2)c1)c1cccnc1,1.64,–
N#Cc1cc([N+](=O)[O-])ccc1NCC1CCCO1 (stereo not given),-0.195,–
C=C(C)c1cccc(C(C)(C)NC(=O)N2CCN(c3ncccn3)CC2)c1,-17.4,–
CN(C(=O)CSc1nnc(-c2c[nH]c3ccccc23)o1)C1CCS(=O)(=O)C1 (stereo not given),-10.9,–
COc1ccc(-c2ccc(CN3C(CC(C)C)C(=O)N(Cc4cn(CC5CCCCC5)nn4)CCS3(=O)=O)cc2)cc1 (stereo not given),–,9.2 µM (active)
O=C(OC12CC3CC(CC(C3)C1)C2)c1ccc(NCc2cc(O)ccc2O)cc1,–,1.64 µM (active)
CCC1Nc2ncnc(N3CCN(c4ccccc4)CC3)c2N(Cc2ccc(Cl)cc2)C1=O (stereo not given),–,20.6 µM (active)
CCc1ccccc1N(CC(=O)NCCSCc1ccco1)S(C)(=O)=O,-5.54,–
COCCCn1c(C(=O)NC2CCCCC2)cc2c(=O)n3cccc(C)c3nc21,–,16.4 µM (active)
C[C@@H]1CC2=C(C(=O)OC(C)(C)O2)[C@@H](C2CC2)O1,-9.87,–
Nc1nonc1-c1nc2ccccc2n1Cc1ccc(F)cc1,–,20.6 µM (active)
OCC1(CCc2ccccc2)CCN(Cc2ccc3nsnc3c2)CC1,-29.8,–
C[C@@H](O)c1nc2ccccc2n1N,10.4,–
O=C(C1CCC1)N1CCN(S(=O)(=O)c2ccc([N+](=O)[O-])cc2)CC1,3.7,–
CCN(CC)S(=O)(=O)c1ccc(NC(=O)c2cccnc2Cl)c(NC(=O)c2cccnc2Cl)c1,-23,–
